Most compounds without a hit are left out; they make up all but 19% or so of the library.
Pf growth 48h: Primary qHTS for delayed death inhibitors of the malarial parasite plastid, 48 hour incubation; P. falciparum luciferase growth in erythrocytes, 48 h; Potency, µM (doses to about 28.7 µM), actives largely listed as inhibitors; 310,000 tested, 5.9% active; AID 504832, 2011
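Compounds are pin-transferred into medium, infected erythrocytes (2% hematocrit, 0.1% parasitemia final) are added, and plates sit one parasite generation at 37 C in 5% CO2. Detection reagent is then added and luminescence measured.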
Marburg entry inh: qHTS for inhibitors of binding or entry into cells for Marburg Virus; Marburg virus pseudotyped entry inhibition, cell reporter; Potency, µM (doses to about 37.8 µM), usual class: inhibitors; 300,000 tested, 1.8% active; calls by dose curve; tested in HEK293 cells
Shiga toxin inh: A qHTS for Small Molecule Inhibitors of Shiga Toxin; 290,000 tested, 9.2% active; Vero cells, Shiga toxin protein synthesis inhibition reporter; inhibition, % at 38.7 µM; in the data active = inhibition mostly above about 28%, no sharp cut-off; inactive = mostly below about 43%
CHX counter: Cycloheximide Counterscreen for Small Molecule Inhibitors of Shiga Toxin; cell reporter, cycloheximide protein synthesis inhibition counterscreen; max response, %; 300,000 tested, 12% active; AID 2314, 2010; in the data active = max response mostly above about 13%, no sharp cut-off; inactive = mostly below about 14%; also: read at 38.3 µM for the half of the compounds with a filed dose
Pf growth 96h: Primary qHTS for delayed death inhibitors of the malarial parasite plastid, 96 hour incubation; Potency, µM (highest dose often 28.7 µM), hits mostly inhibitors; P. falciparum luciferase reporter growth, 96 h; 320,000 tested, 6.9% active
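Plates of compound plus infected erythrocytes (2% hematocrit, 0.05% parasitemia final) incubate 96 hours, 37 C, 5% CO2. Detection reagent added; reduced luminescence from the parasites' luciferase reporter flags inhibition.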
LASV entry inh: qHTS for Inhibitors of binding or entry into cells for Lassa Virus | 300,000 tested, 1.2% active | Lassa virus pseudotype entry inhibition, cell reporter | AID 540256, 2011 | Potency, µM (top dose mostly 37.9 µM), hits mostly inhibitors; calls by dose curve; tested in HEK293 cells; also: nearly all actives have a fitted effect of over 50% in size
Each line names hits and unclear results; the compound was inactive in the other large screens. Unless noted, calls follow the shape of the dose curve; as a rule, active = well fitted inhibition curve with a large enough effect; inconclusive = small, poorly fitted or top-dose-only effect, or another doubt; inactive = no such curve, though single readings can be large or run the other way.

COC(=O)Cc1ccc(NC(=O)c2ccc3c(c2)C(=O)N(Cc2ccco2)C3=O)cc1	none
CC(NC(=O)c1ccc2c(c1)CCN2S(=O)(=O)c1ccccc1)c1ccccc1 (configuration not stated)	LASV entry inh inconclusive (no result: Pf growth 48h, Shiga toxin inh, CHX counter, Pf growth 96h)
Cn1nc(-c2ccc(Cl)cc2)c2cc(C(=O)NCC3CCCO3)sc21 (configuration not stated)	none (no result: Pf growth 48h, Marburg entry inh, LASV entry inh)
O=C(Nc1cccc(F)c1)N1CC=C(n2c(=O)[nH]c3ccccc32)CC1	Pf growth 48h 10µM
COc1ccccc1-c1cn[nH]c1-c1ccc(OCc2ccc(F)cc2)cc1O	Pf growth 48h 13µM, Pf growth 96h 10µM (no result: Marburg entry inh, LASV entry inh)
Nc1nc(CSCCO)nc(Nc2ccc(F)cc2)n1	CHX counter 25
Cc1cc(C)nc(SCc2nc3nc(C)cc(C)n3c2Br)n1	Pf growth 48h 10.4µM, Pf growth 96h 1.47µM
Cc1cc(C(F)(F)F)nn1CC(=O)N(C)C1CCCCC1	none (no result: Pf growth 48h, Shiga toxin inh, CHX counter, Pf growth 96h)
O=C(Nc1cc(Br)c(O)c(Br)c1)c1cccc(NC(=O)c2ccco2)c1	Pf growth 48h inconclusive, Pf growth 96h 7.4µM (no result: Marburg entry inh, Shiga toxin inh, LASV entry inh)
S=C(NCC1CCCO1)Nc1cccc2ccccc12 (configuration not stated)	Pf growth 96h 1µM
Cc1ccnc(NS(=O)(=O)c2ccc(Oc3ccccc3)cc2)c1	none (no result: Pf growth 48h)
COCC(C)NC(=O)c1noc2c1CCc1cc(OC)ccc1-2 (configuration not stated)	Marburg entry inh inconclusive, Shiga toxin inh 83, CHX counter 33
Cc1ccc(C(OCCN(C)C)c2cccc(C(F)(F)F)c2)cc1 (configuration not stated)	Pf growth 48h inconclusive, Marburg entry inh 21µM, Pf growth 96h inconclusive, LASV entry inh inconclusive
O=C(O)c1ccc(NC(C(=O)c2ccccc2)c2ccccc2)cc1 (configuration not stated)	Marburg entry inh inconclusive (no result: Pf growth 48h, Shiga toxin inh, CHX counter, Pf growth 96h)
O=C(Nc1nc2ccccc2[nH]1)C1CCN(S(=O)(=O)c2cccs2)CC1	CHX counter 13.8 (no result: Pf growth 48h)
Clc1ccc(Cc2ccc(SCc3ccccc3)nn2)c(Cl)c1	none
CCOC(=O)C1(Cc2cccc(OC)c2)CCCN(S(=O)(=O)CC)C1 (configuration not stated)	Pf growth 96h inconclusive (no result: Marburg entry inh, LASV entry inh)
CC(NC(=O)c1nn(C)c2c1CS(=O)(=O)c1ccccc1-2)c1ccccc1 (configuration not stated)	none (no result: Marburg entry inh, LASV entry inh)
Cc1ccc(C)c2[nH]c(=O)c(CN(CCN3CCCC3)C(=O)Nc3cccc(Cl)c3)cc12	Pf growth 48h 2.3µM, Marburg entry inh inconclusive, LASV entry inh inconclusive
Cc1ccc2nc(NCc3ccccc3)c(C=O)c(=O)n2c1	none
CCN(CC)S(=O)(=O)c1ccc(N2CCOCC2)c(NC(=O)CCC2CCCCC2)c1	Pf growth 48h 8.28µM, Pf growth 96h inconclusive
CCOC(=O)COc1ccc(-c2nnc(-c3ccccc3)o2)cc1	Pf growth 96h inconclusive
CC(C)(C)C(=O)OCOC(=O)[C@@H]1N2C(=O)[C@@H](NC(=O)[C@H](N)c3ccccc3)[C@H]2SC1(C)C	none (no result: Marburg entry inh, Shiga toxin inh, CHX counter, LASV entry inh)
COc1ccc(P2(=O)Nc3ccccc3N2)cc1	CHX counter 36
Cc1cccc(NC(=O)c2ccc(NCCc3ccccc3)c([N+](=O)[O-])c2)c1	LASV entry inh inconclusive
COc1ccc(-c2cc(-c3nnc(COC(=O)CC4CC5CCC4C5)o3)c3ccccc3n2)cc1OC (configuration not stated)	Pf growth 48h 9.3µM, Marburg entry inh inconclusive
COc1ccc(C(=O)C2CCCN(C(=O)c3cc(C4CC4)[nH]n3)C2)c(C)c1 (configuration not stated)	Pf growth 96h 14.7µM (no result: Marburg entry inh, LASV entry inh)
COC(=O)Oc1cncc(C(=O)O)c1	none
COc1ccc(-c2cc(C(=O)NNC(=S)NC(=O)c3c(-c4ccccc4)noc3C)[nH]n2)cc1	Pf growth 48h inconclusive, Marburg entry inh inconclusive, Shiga toxin inh 106, CHX counter 19, Pf growth 96h inconclusive
CCN1CCN(c2ncnc3c2nnn3Cc2ccccc2)CC1	Pf growth 48h inconclusive
COC(=O)c1ccc(N)cc1O	Pf growth 96h 10.4µM (no result: Pf growth 48h)

Screening data: PubChem BioAssay, National Center for Advancing Translational Sciences (NCATS)
